# Out of some 310,000 compounds screened, about 2,200 (0.71%) showed an effect of 50% or more. The effect is printed as a negative number. This is one part of a sample in which strong results are shown more often than they occur.
# Molecular target: human ether-à-go-go-related gene (hERG) potassium channel (human, UniProt Q12809)
# Experiment: primary screen, population patch clamp on CHO cells stably expressing hERG; higher = less effect of the substance
# Chain of human ether-à-go-go-related gene (hERG) potassium channel (Q12809 whole entry, looked up): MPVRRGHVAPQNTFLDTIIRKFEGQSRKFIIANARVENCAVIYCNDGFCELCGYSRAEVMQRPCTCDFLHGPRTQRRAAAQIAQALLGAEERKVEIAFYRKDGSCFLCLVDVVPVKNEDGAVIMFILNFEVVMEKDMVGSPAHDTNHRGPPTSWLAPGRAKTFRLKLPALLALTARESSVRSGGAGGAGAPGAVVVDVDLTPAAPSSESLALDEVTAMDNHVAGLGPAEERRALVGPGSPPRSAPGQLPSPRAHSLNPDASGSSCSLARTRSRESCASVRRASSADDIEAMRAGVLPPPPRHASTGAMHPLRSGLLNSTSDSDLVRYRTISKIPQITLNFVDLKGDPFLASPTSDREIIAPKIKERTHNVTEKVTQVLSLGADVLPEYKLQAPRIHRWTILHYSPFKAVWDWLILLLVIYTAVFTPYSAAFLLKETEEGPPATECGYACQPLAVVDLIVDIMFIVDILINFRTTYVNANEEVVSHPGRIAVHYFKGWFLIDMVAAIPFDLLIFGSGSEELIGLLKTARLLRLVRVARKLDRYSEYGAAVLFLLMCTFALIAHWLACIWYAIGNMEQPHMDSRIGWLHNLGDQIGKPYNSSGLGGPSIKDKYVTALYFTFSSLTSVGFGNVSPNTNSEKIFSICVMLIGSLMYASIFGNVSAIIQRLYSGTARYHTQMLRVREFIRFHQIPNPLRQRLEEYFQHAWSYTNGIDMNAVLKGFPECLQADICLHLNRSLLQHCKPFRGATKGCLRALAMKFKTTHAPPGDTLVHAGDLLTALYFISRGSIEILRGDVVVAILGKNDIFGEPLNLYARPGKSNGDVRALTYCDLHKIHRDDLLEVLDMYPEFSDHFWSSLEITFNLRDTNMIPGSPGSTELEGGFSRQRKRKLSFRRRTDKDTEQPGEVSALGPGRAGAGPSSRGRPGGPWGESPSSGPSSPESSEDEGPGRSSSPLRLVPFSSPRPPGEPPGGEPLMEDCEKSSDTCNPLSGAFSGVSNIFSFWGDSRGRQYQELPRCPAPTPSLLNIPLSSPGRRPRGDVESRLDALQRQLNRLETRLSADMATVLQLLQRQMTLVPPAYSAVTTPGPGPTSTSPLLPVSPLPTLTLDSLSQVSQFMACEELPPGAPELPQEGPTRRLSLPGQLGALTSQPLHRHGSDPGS
row,SMILES,"hERG current change (%, negative = inhibition) at 1uM [%]"
1,Cn1nccc1C(=O)NC1CC(C)(C)Cc2c1cnn2-c1ccc(F)cc1 (centres unmarked),-20
2,Cc1ccccc1OCC(=O)Nc1ccccc1C(=O)NC1CC1,8.41
3,O=C(Nc1ccccc1N1CCN(C(=O)c2ccc(Cl)cc2)CC1)c1cccnc1,-77
4,Cc1cccc(N2CCN(C(=O)CSCc3c(C)noc3C)CC2)c1C,6.62
5,Cc1ccc(Cn2c(N)c(S(=O)(=O)c3cccs3)c3nc4ccccc4nc32)cc1,5.35
6,S=C(NC1CCCCC1)N1CCN(C/C=C/c2ccccc2)CC1,3.77
7,O=C(Nc1ccc(C(=O)N2CCOCC2)cc1)c1cccs1,20.3
8,Cc1nc(NCc2ccco2)c2c3c(sc2n1)CCC3,2.14
9,Cc1ccc(CC(=O)NC2CCN(Cc3ccccc3)CC2)cc1,7.9
10,O=C(NCCN1CCN(C(=O)c2cccc([N+](=O)[O-])c2)CC1)C(=O)NCc1ccc(Cl)cc1,0.645
11,CC(=O)OCCNc1cc(SC(C)C)c2nonc2c1[N+](=O)[O-],3.63
12,Cl.O=C(c1cccc(S(=O)(=O)N2CCCCC2)c1)N1CCN(Cc2ccccc2)CC1,6.64
13,CCOC(=O)C1(CC2CC2)CCN(Cc2cn[nH]c2-c2ccccc2)CC1,-65.5
14,COc1ccccc1NC(=O)CSc1nnnn1C,16.4
15,CC1CCC(NC(=O)Cn2cnc3sccc3c2=O)CC1 (centres unmarked),3.74
16,COCCn1c(=N)c(S(=O)(=O)c2ccc(Br)cc2)cc2c(=O)n3ccccc3nc21,9.15
17,COc1ccc(CC2(CO)CCN(S(=O)(=O)N(C)C)CC2)cc1,14.7
18,Cn1cnnc1SCc1ccccc1Br,12.6
19,O=C(O)CCSc1nc2ccccc2n1Cc1ccccc1,13.1
20,CCCCCCNC(=O)c1cc(-c2ccco2)nc2ccccc12,7.12
21,Cc1cc(C)cc(OCC(O)CN2CCN(Cc3ccc4c(c3)OCO4)CC2)c1.Cl (centres unmarked),-67.9

row,SMILES,"hERG current change (%, negative = inhibition) at 1uM [%]"
1,COc1ccc(C(=O)N/N=C/c2cc(Br)ccc2O)cc1OC,14.7
2,CCCCCCn1c(SCCN2CCOCC2)nc2c1c(=O)[nH]c(=O)n2C,-64.1
3,Cc1[nH]c2ccc(Br)cc2c(=S)c1C/C=C/Cl,5.3
4,O=C(O)C(=O)O.O=[N+]([O-])c1ccc(S(=O)(=O)N2CCN(Cc3c[nH]c4ccccc34)CC2)cc1,-10.1
5,C=CCNc1cccc(Br)c1,12.5
6,COc1ccccc1Nc1nc(N)nc(CN2CCCCCC2)n1,-32.2
7,O=C(O)C1CCCN1c1nc(-c2ccc(Cl)c(Cl)c2)cc(C(F)(F)F)n1 (centres unmarked),7.97
8,CC(C)N1C(=O)S/C(=C/c2ccc3c(c2)n(C)c(=O)n3C)C1=O,-5.59
9,C=CCON/C(CCC)=C1\C(=O)CC(C)(C)CC1=NC,18.6
10,COc1ccc2c(c1OC)CN(C)CCc1cc3c(cc1C(O)C2)OCO3 (centres unmarked),-0.22
11,O=C(COC(=O)c1nc(Cl)ccc1Cl)Nc1ncc(Cl)cc1Cl,14.4
12,CC(C)CCCN1C(N(C)C)=NC[C@@H]1Cc1ccccc1,-2.29
13,Cc1cc(C)n(Cc2ccc(NC(=O)c3ccc(COc4ccccc4Br)cc3)cc2)n1,-8.42
14,COc1cccc(-n2c(SCC(=O)NCCc3ccccc3)nnc2-c2ccoc2C)c1,-50.4
15,O=c1nc2n(c3ncccc13)CCC2,16.1
16,O=C(C1CCN(C2CCN(C/C(Cl)=C/c3ccccc3)CC2)CC1)N1CCOCC1,-33.8
17,CCN(CCn1cccn1)C(=O)CC1C(=O)NCCN1Cc1ccc(OC)c(OC)c1 (centres unmarked),2.76
18,c1ccc2oc(SCc3cn4ccccc4n3)nc2c1,-12.5
19,CCCCN(CCCC)CC(O)COc1ccccc1C(=O)Nc1ccccc1 (centres unmarked),-55
20,CCC(=O)c1ccc(OCC(O)CNCCc2ccc(Cl)cc2)cc1 (centres unmarked),-69.9

# — paper PMC4336329 (PLoS ONE, 2015)
